Laboratory results from PubChem BioAssay (NCATS).
Records with an inconclusive call do not appear. The source made the active and inactive calls. The call rests on the fitted dose curve; tested in HEK293 reporter line.

Experiment: qHTS for Inhibitors of the Functional Ribonucleoprotein Complex (vRNP) of Lassa (LASV) Arenavirus: LASV Primary Screen - GLuc reporter signal (AID 1347082); further: nearly all actives have a fitted effect of over 60% in size
Settings: LASV minigenome vRNP, Gaussia luciferase reporter; series mostly up to 57.5 µM; activity change, negative = inhibition: at the top concentration
On the % scale 0 is the no-effect control and ±100 the full control effect; potency means the concentration at half of the fitted maximal effect.

| Structure (SMILES) | activity change, negative = inhibition | Potency |
| --- | --- | --- |
| CN1CCC[C@H]1CCO[C@](C)(c1ccccc1)c1ccc(Cl)cc1 | 0.101% (inactive) |  |
| COC(=O)c1ccc(=O)c2nc3/c(=C/O)c(O)cc(=O)c3[nH]c12 | 9.32% (inactive) |  |
| COC(=O)c1cc(OC)cc(O)c1C(=O)c1c(O)cc(C)cc1O | -10.4% (inactive) |  |
| CC1(C)C=Cc2c(ccc(C(=O)/C=C/c3ccccc3)c2O)O1 | 3.84% (inactive) |  |
| COc1cc(C)ccc1C(C)C | 5.27% [at 115 µM] (inactive) |  |
| C/C=C(\C)C(=O)O[C@@H]([C@H](O)c1cc2ccc(=O)oc2cc1OC)C(C)(C)O | 1.32% (inactive) |  |
| O=C1C=C(O)c2cccc(O)c2C1=O | 1.08% (inactive) |  |
| COc1cc(C(=O)OC2C[C@H]3CC[C@@H](C2)N3)ccc1O (stereo not given in full) | 3.56% (inactive) |  |
| C/C=C(/C)C(=O)O[C@@H]1c2c(ccc3ccc(=O)oc23)O[C@@H]1C(C)(C)OC(C)=O | -7.05% (inactive) |  |
| CC(C)(O)c1cc2nc(-c3cnc(N)nc3)nc(N3CCOCC3)c2s1 |  | 0.385 µM (active) |
| CC1(C)C2CC1[C@@](C)(O)[C@H](O)C2 (stereo not given in full) | -12.4% (inactive) |  |
| COC(=O)c1cc(O)c(O)c(O)c1 | -3.73% (inactive) |  |
| CCCCN | -6.84% (inactive) |  |
| COC1=CC(=O)[C@@]2([C@@H]1O)[C@@H](Cl)C[C@]13C(OC)=C(OC)C(=O)C[C@]21CCN3C | -6.43% (inactive) |  |
| COc1ccc2c(c1)C(=O)CC(c1ccc(OC)c(OC)c1)O2 (stereo not given) | 0.188% (inactive) |  |
| COc1ccc(C(=O)OC2C[C@H]3CC[C@@H](C2)N3O)cc1OC (stereo not given in full) | 0.996% (inactive) |  |
| CSCC[C@@H](N)C(=O)O | 1.18% (inactive) |  |
| ON=Cc1ccnc2ccccc12 | 10.1% (inactive) |  |
| CC1=CC23C(=O)C(C=C(CO)[C@@H](O)[C@]2(O)[C@H]1O)[C@H]1[C@@H](C[C@H]3C)C1(C)C (stereo not given in full) | 6.4% (inactive) |  |
| CC(=O)c1ccc(C)cc1 | -5.19% [at 115 µM] (inactive) |  |

| Structure (SMILES) | activity change, negative = inhibition | Potency |
| --- | --- | --- |
| CO[C@H]1[C@@H]2C=CO[C@@H](O[C@H]3O[C@@H](CO)[C@H](O)[C@@H](O)[C@@H]3O)[C@@H]2[C@@]2(CO)O[C@@H]12 | 0.111% (inactive) |  |
| C/C(=C\C(=O)O)CC(=O)O | -0.36% (inactive) |  |
| CC[C@@H](O)C[C@H]1CCC[C@@]2(C[C@@H]3OC(=O)/C=C/[C@@](C)(O)[C@@H](O)[C@H](C)[C@@H](O)[C@H](OC4CCC(N(C)C)C(C)O4)[C@@H](O)[C@](C)(O)CCCCC/C=C/[C@@H]4CC(C)(C)O[C@@]4(O)C[C@H](O2)[C@H]3C)O1 (stereo not given in full) | -82.9% (inactive) |  |
| C/C=C(\C)C(=O)O[C@H]1CC(C)=C2C(=O)C=C(C)C2[C@@H]2OC(=O)[C@@](C)(OC(=O)C=C(C)C)C21 (stereo not given in full) | -0.176% (inactive) |  |
| CCCCC/C=C\C/C=C\C=C\[C@@H](O)C/C=C\CCCC(=O)O | -0.303% [at 0.757 µM] (inactive) |  |
| CC(=O)O[C@H]1C(=O)[C@@]2(C)C([C@H](OC(=O)c3ccccc3)[C@]3(O)C[C@H](OC(=O)[C@H](O)[C@@H](NC(=O)c4ccccc4)c4ccccc4)C(C)=C1C3(C)C)[C@]1(OC(C)=O)CO[C@@H]1C[C@H]2O (stereo not given in full) | -19.4% (inactive) |  |
| COc1cc(C(=O)O[C@@H]2CC3CC[C@]2(C)C3(C)C)ccc1O | 3.31% (inactive) |  |
| C=C[C@@]1(C)CC(=O)[C@]2(O)[C@@]3(C)[C@@H](O)CCC(C)(C)[C@@H]3[C@H](OC(C)=O)[C@H](O)[C@@]2(C)O1 | 23.1% (inactive) |  |
| CCOC(=O)[C@H](CCc1ccccc1)N[C@@H](C)C(=O)N1[C@@H](C(=O)O)C[C@H]2CCC[C@@H]21 | 13.2% (inactive) |  |
| CCCCCCCCCCCC(C)=O | -5.47% [at 115 µM] (inactive) |  |
| CC1=CCCC(C)(C)C12CCC(C)O2 (stereo not given) | -0.11% [at 115 µM] (inactive) |  |
| CC(C)(O)Cn1c(NC(=O)c2ccc(-c3cn[nH]c3)s2)nc2cc(CN3CCOCC3)ccc21 |  | 3.43 µM (active) |
| CS(=O)(=O)N1CCN(Cc2cc3nc(-c4cccc5[nH]ncc45)nc(N4CCOCC4)c3s2)CC1 |  | 1.72 µM (active) |
| O=C1CCCCCCCCCCCCCCO1 | 0.0649% [at 115 µM] (inactive) |  |
| COC(=O)[C@@H]1CC2=CC(=O)CC[C@]2(C)[C@@]23O[C@@H]2C[C@@]2(C)[C@H](CC[C@@]24CCC(=O)O4)[C@@H]13 | -1.28% (inactive) |  |
| C[C@@H]1C(=O)O[C@@H]2CC34[C@H]5C[C@@H](C(C)(C)C)C36[C@H](OC(=O)[C@@H]6O)OC4(C(=O)O5)[C@@]12O (stereo not given in full) | -2.04% (inactive) |  |
| O=C1C=C(c2ccccc2)CO1 | -0.604% (inactive) |  |
| COc1cc(C2c3cc4c(c(O)c3CC3COC(=O)C32)OCO4)cc(OC)c1O (stereo not given) | -31.3% (inactive) |  |
| CC[C@H]1OC(=O)[C@H](C)[C@@H](O[C@H]2C[C@@](C)(OC)[C@@H](O)[C@H](C)O2)[C@H](C)[C@@H](O[C@@H]2O[C@@H](C)C[C@H](N(C)C)[C@@H]2O)[C@](C)(O)C[C@@H](C)C(=O)[C@H](C)[C@@H](O)[C@]1(C)O | 2.91% (inactive) |  |
| C=C[C@](C)(O)CC[C@@H]1[C@@]2(C)CCCC(C)(C)[C@@H]2CC[C@@]1(C)O | -11.9% [at 115 µM] (inactive) |  |

Experiment: qHTS for Inhibitors of the Functional Ribonucleoprotein Complex (vRNP) of Lassa (LASV) Arenavirus: Viability assay - alamar blue signal for LASV Primary Screen (AID 1347083); further: nearly all actives have a fitted effect of over 80% in size
Settings: cell viability, alamar blue fluorescence (LASV minigenome counter-screen); series mostly up to 57.5 µM; activity change, negative = reduced viability: at the top concentration

| Structure (SMILES) | activity change, negative = reduced viability | Potency |
| --- | --- | --- |
| CN1CCC[C@H]1CCO[C@](C)(c1ccccc1)c1ccc(Cl)cc1 | -11.5% (inactive) |  |
| COC(=O)c1ccc(=O)c2nc3/c(=C/O)c(O)cc(=O)c3[nH]c12 | 11.8% (inactive) |  |
| COC(=O)c1cc(OC)cc(O)c1C(=O)c1c(O)cc(C)cc1O | 3.67% (inactive) |  |
| CC1(C)C=Cc2c(ccc(C(=O)/C=C/c3ccccc3)c2O)O1 | 10.9% (inactive) |  |
| COc1cc(C)ccc1C(C)C | 1.13% [at 115 µM] (inactive) |  |
| C/C=C(\C)C(=O)O[C@@H]([C@H](O)c1cc2ccc(=O)oc2cc1OC)C(C)(C)O | 0.273% (inactive) |  |
| O=C1C=C(O)c2cccc(O)c2C1=O | 9.76% (inactive) |  |
| COc1cc(C(=O)OC2C[C@H]3CC[C@@H](C2)N3)ccc1O (stereo not given in full) | -6.03% (inactive) |  |
| C/C=C(/C)C(=O)O[C@@H]1c2c(ccc3ccc(=O)oc23)O[C@@H]1C(C)(C)OC(C)=O | 11% (inactive) |  |
| CC(C)(O)c1cc2nc(-c3cnc(N)nc3)nc(N3CCOCC3)c2s1 |  | 0.193 µM (active) |
| CC1(C)C2CC1[C@@](C)(O)[C@H](O)C2 (stereo not given in full) | 0.316% (inactive) |  |
| COC(=O)c1cc(O)c(O)c(O)c1 | -8.17% (inactive) |  |
| CCCCN | 2.07% (inactive) |  |
| COC1=CC(=O)[C@@]2([C@@H]1O)[C@@H](Cl)C[C@]13C(OC)=C(OC)C(=O)C[C@]21CCN3C | 2.75% (inactive) |  |
| COc1ccc2c(c1)C(=O)CC(c1ccc(OC)c(OC)c1)O2 (stereo not given) | 15% (inactive) |  |
| COc1ccc(C(=O)OC2C[C@H]3CC[C@@H](C2)N3O)cc1OC (stereo not given in full) | 21.6% (inactive) |  |
| CSCC[C@@H](N)C(=O)O | -4.73% (inactive) |  |
| ON=Cc1ccnc2ccccc12 | 1.99% (inactive) |  |
| CC1=CC23C(=O)C(C=C(CO)[C@@H](O)[C@]2(O)[C@H]1O)[C@H]1[C@@H](C[C@H]3C)C1(C)C (stereo not given in full) | 25% (inactive) |  |
| CC(=O)c1ccc(C)cc1 | 4.74% [at 115 µM] (inactive) |  |

| Structure (SMILES) | activity change, negative = reduced viability | Potency |
| --- | --- | --- |
| CO[C@H]1[C@@H]2C=CO[C@@H](O[C@H]3O[C@@H](CO)[C@H](O)[C@@H](O)[C@@H]3O)[C@@H]2[C@@]2(CO)O[C@@H]12 | 13.8% (inactive) |  |
| C/C(=C\C(=O)O)CC(=O)O | 5.7% (inactive) |  |
| CC[C@@H](O)C[C@H]1CCC[C@@]2(C[C@@H]3OC(=O)/C=C/[C@@](C)(O)[C@@H](O)[C@H](C)[C@@H](O)[C@H](OC4CCC(N(C)C)C(C)O4)[C@@H](O)[C@](C)(O)CCCCC/C=C/[C@@H]4CC(C)(C)O[C@@]4(O)C[C@H](O2)[C@H]3C)O1 (stereo not given in full) | -107% (inactive) |  |
| C/C=C(\C)C(=O)O[C@H]1CC(C)=C2C(=O)C=C(C)C2[C@@H]2OC(=O)[C@@](C)(OC(=O)C=C(C)C)C21 (stereo not given in full) | -0.34% (inactive) |  |
| CCCCC/C=C\C/C=C\C=C\[C@@H](O)C/C=C\CCCC(=O)O | 9.41% [at 0.757 µM] (inactive) |  |
| CC(=O)O[C@H]1C(=O)[C@@]2(C)C([C@H](OC(=O)c3ccccc3)[C@]3(O)C[C@H](OC(=O)[C@H](O)[C@@H](NC(=O)c4ccccc4)c4ccccc4)C(C)=C1C3(C)C)[C@]1(OC(C)=O)CO[C@@H]1C[C@H]2O (stereo not given in full) | -83.6% (inactive) |  |
| COc1cc(C(=O)O[C@@H]2CC3CC[C@]2(C)C3(C)C)ccc1O | 19.9% (inactive) |  |
| C=C[C@@]1(C)CC(=O)[C@]2(O)[C@@]3(C)[C@@H](O)CCC(C)(C)[C@@H]3[C@H](OC(C)=O)[C@H](O)[C@@]2(C)O1 | -0.0982% (inactive) |  |
| CCOC(=O)[C@H](CCc1ccccc1)N[C@@H](C)C(=O)N1[C@@H](C(=O)O)C[C@H]2CCC[C@@H]21 | -25.6% (inactive) |  |
| CCCCCCCCCCCC(C)=O | 11.3% [at 115 µM] (inactive) |  |
| CC1=CCCC(C)(C)C12CCC(C)O2 (stereo not given) | -15.4% [at 115 µM] (inactive) |  |
| CC(C)(O)Cn1c(NC(=O)c2ccc(-c3cn[nH]c3)s2)nc2cc(CN3CCOCC3)ccc21 |  | 3.43 µM (active) |
| CS(=O)(=O)N1CCN(Cc2cc3nc(-c4cccc5[nH]ncc45)nc(N4CCOCC4)c3s2)CC1 |  | 0.968 µM (active) |
| O=C1CCCCCCCCCCCCCCO1 | 11.4% [at 115 µM] (inactive) |  |
| COC(=O)[C@@H]1CC2=CC(=O)CC[C@]2(C)[C@@]23O[C@@H]2C[C@@]2(C)[C@H](CC[C@@]24CCC(=O)O4)[C@@H]13 | -2.45% (inactive) |  |
| C[C@@H]1C(=O)O[C@@H]2CC34[C@H]5C[C@@H](C(C)(C)C)C36[C@H](OC(=O)[C@@H]6O)OC4(C(=O)O5)[C@@]12O (stereo not given in full) | 22.8% (inactive) |  |
| O=C1C=C(c2ccccc2)CO1 | 3.9% (inactive) |  |
| COc1cc(C2c3cc4c(c(O)c3CC3COC(=O)C32)OCO4)cc(OC)c1O (stereo not given) | -102% (inactive) |  |
| CC[C@H]1OC(=O)[C@H](C)[C@@H](O[C@H]2C[C@@](C)(OC)[C@@H](O)[C@H](C)O2)[C@H](C)[C@@H](O[C@@H]2O[C@@H](C)C[C@H](N(C)C)[C@@H]2O)[C@](C)(O)C[C@@H](C)C(=O)[C@H](C)[C@@H](O)[C@]1(C)O | 2.1% (inactive) |  |
| C=C[C@](C)(O)CC[C@@H]1[C@@]2(C)CCCC(C)(C)[C@@H]2CC[C@@]1(C)O | 1.45% [at 115 µM] (inactive) |  |
